In PubChem BioAssay:
Calls of active or inactive are those of the source. Unless noted, how the calls were made is not given here.

Tests used:
[1] = A549 cell viability effects, profiling panel, calcein-AM fluorescence, 48 h, basal (AID 1162); conditions: higher = more signal; further: test concentration not given here
[2] = adipocyte viability effects, profiling panel, cell-based, 3T3-L1 adipocytes, calcein-AM fluorescence, 48 h, basal (AID 1163); conditions: 3T3-L1 adipocytes viability, higher = more signal; further: test concentration not given here
[3] = HepG2 cell viability effects, profiling panel, calcein-AM fluorescence, 48 h, basal (AID 1164); conditions: higher = more signal; further: test concentration not given here
[4] = MM1S cell viability effects, profiling panel, calcein-AM fluorescence, 48 h, basal (AID 1165); conditions: higher = more signal;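 further: viability of MM1S multiple myeloma cells under basal unstimulated conditions; test concentration not given here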
[5] = basal RPMI8226 viability, no added stimulus, profiling panel, cell-based, calcein-AM fluorescence, 48 h, PK04 Diversity Set (AID 1166); conditions: RPMI8226 myeloma viability, higher = more signal;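 further: cells grown under basal conditions without added stimulus; test concentration not given here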
[6] = basal HepG2 mitochondrial membrane potential changes, profiling panel, cell-based, JC-1 fluorescence, 24 h, 100 nL compound (AID 1167); conditions: higher = more signal; further: test concentration not given here
[7] = basal 3T3-L1 adipocyte mitochondrial potential changes, profiling panel, cell-based, JC-1 fluorescence, 3T3-L1 adipocytes, 24 h, 100 nL compound (AID 1168); conditions: JC-1 mitochondrial fluorescence, higher = more signal, called active from +8 up or from −8 down; further: test concentration not given here
[8] = basal RPMI8226 mitochondrial membrane potential changes, profiling panel, cell-based, JC-1 fluorescence, 24 h, 100 nL compound (AID 1169); conditions: RPMI8226 myeloma, JC-1 mitochondrial potential fluorescence, higher = more signal; further: test concentration not given here
[9] = basal MM1S mitochondrial membrane potential changes, profiling panel, cell-based, JC-1 fluorescence, 24 h, 100 nL compound (AID 1170); conditions: higher = more signal; further: test concentration not given here
[10] = A549 lung cancer cell viability effects, profiling panel, resazurin fluorescence, 24 h, PK04 Diversity Set (AID 1171); conditions: higher = more signal, called active from +8 up or from −8 down; further: test concentration not given here
[11] = HepG2 liver cancer cell viability effects, profiling panel, resazurin fluorescence, 24 h, PK04 Diversity Set (AID 1172); conditions: higher = more signal; further: test concentration not given here
[12] = basal S. cerevisiae growth modulation, no modifier, primary screen, OD600, strain BY4716, 24 h, basal condition (AID 1173); conditions: OD600, 24 h, higher = more signal, called active from +8 up or from −8 down
[13] = MM1S myeloma cell viability, profiling panel, resazurin fluorescence, basal, 24 h, PK04 Diversity Set (AID 1174); conditions: higher = more signal, called active from +8 up or from −8 down;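 further: MM1S multiple myeloma cell line; test concentration not given here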
[14] = molecular target: Dihydroorotate dehydrogenase (quinone), mitochondrial (Plasmodium falciparum (isolate 3D7)) (UniProt Q08210); assay: PfDHODH enzyme inhibitors, primary screen, biochemical, C-terminal His tag, absorbance 600 nm (AID 1175); conditions: DCIP absorbance 600 nm, higher = more signal, called active from +8 up or from −8 down;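 further: recombinant parasite enzyme with a five histidine tag at its C terminus; test concentration not given here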
Dihydroorotate dehydrogenase (quinone), mitochondrial (Plasmodium falciparum (isolate 3D7)), sequence (Q08210 whole entry, looked up): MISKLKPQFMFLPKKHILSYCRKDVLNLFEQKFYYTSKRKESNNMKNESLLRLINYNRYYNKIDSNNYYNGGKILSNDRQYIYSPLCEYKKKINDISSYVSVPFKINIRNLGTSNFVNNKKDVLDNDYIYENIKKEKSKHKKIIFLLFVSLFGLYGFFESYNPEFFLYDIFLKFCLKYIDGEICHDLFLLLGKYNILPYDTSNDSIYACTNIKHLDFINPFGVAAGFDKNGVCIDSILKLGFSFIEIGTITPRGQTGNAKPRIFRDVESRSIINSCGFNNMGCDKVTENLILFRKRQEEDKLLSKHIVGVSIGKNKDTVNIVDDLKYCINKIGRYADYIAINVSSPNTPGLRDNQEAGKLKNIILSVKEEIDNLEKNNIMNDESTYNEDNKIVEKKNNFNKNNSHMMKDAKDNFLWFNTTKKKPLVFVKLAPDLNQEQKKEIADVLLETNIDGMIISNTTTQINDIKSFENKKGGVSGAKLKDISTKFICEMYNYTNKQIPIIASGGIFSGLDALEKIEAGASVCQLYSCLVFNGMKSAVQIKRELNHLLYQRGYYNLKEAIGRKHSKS

[15] = P. aeruginosa biofilm formation inhibitors, primary screen, strain PAO1, LB-PBS medium, absorbance 600 nm (AID 1176); further: test concentration not given here; conditions: P. aeruginosa PAO1 growth/biofilm, A600, 12 h; higher = more signal
[16] = S. cerevisiae RM11-1a growth modifiers, primary screen, strain RM11-1a, OD600, basal, 24 h (AID 1177); conditions: OD600, 24 h, higher = more signal, called active from +8 up or from −8 down;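 further: cultures grown under basal conditions with no added stressor; test concentration not given here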
[17] = E. coli acrAB mutant growth effects, primary screen, E. coli filamentation inducers, strain DRC39, OD650, 24 h (AID 1178); conditions: higher = more signal, called active from +8 up or from −8 down;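 further: growth measured as culture turbidity by optical density at 650 nm; test concentration not given here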
[18] = E. coli acrAB mutant growth effects, primary screen, E. coli filamentation inducers, strain DRC39, OD650, 48 h (AID 1179);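 further: screen aims at cell division blockers that make cells filament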; conditions: E. coli DRC39 delta-acrAB growth, higher = more signal, called active from +8 up or from −8 down
[19] = RPMI8226 myeloma cell viability, profiling panel, resazurin fluorescence, basal, 24 h, PK04 Diversity Set (AID 1180); conditions: higher = more signal;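 further: RPMI8826 multiple myeloma cell line at 5000 cells per well; test concentration not given here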
[20] = molecular target: E3 ubiquitin-protein ligase XIAP (Homo sapiens) (UniProt P98170); assay: XIAP binders, primary screen, biophysical, small-molecule microarray, fluorescence 635 nm (AID 1181); conditions: small-molecule microarray binding, higher = more signal;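 further: score merges 667 nm emission and signal to noise over triplicate slides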
E3 ubiquitin-protein ligase XIAP (Homo sapiens), sequence (P98170 whole entry, looked up): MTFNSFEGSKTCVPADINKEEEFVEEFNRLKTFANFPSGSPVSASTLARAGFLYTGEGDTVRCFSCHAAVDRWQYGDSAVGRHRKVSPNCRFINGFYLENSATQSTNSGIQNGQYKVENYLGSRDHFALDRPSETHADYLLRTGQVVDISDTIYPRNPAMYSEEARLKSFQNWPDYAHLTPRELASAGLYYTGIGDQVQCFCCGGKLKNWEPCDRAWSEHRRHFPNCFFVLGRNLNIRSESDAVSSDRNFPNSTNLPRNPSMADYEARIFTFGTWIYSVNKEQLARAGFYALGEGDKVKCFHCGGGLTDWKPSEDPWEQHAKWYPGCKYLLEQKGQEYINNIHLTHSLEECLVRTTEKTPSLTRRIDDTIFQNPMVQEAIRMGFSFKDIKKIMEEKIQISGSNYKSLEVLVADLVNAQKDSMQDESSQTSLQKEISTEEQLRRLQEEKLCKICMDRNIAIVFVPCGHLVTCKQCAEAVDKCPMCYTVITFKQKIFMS

## CCCC=C(CCC)[C@@H](NC(=O)OCC(C)C)c1ccccc1
[1]
  z-score: -0.628
[2]
  z-score: 0.722
[3]
  z-score: -0.927
[4]
  z-score: -0.0228
[5]
  z-score: -1.71
[6]
  z-score: 0.485
[7]
  z-score: -0.594 (inactive)
[8]
  z-score: 0.0132
[9]
  z-score: -0.558
[10]
  z-score: 0.292 (inactive)
[11]
  z-score: -0.624
[12]
  z-score: 1.08 (inactive)
[13]
  z-score: -0.863 (inactive)
[14]
  composite z-score: -4.03 (inactive)
[15]
  z-score: 2.77 (inactive)
[16]
  z-score: 0.396 (inactive)
[17]
  z-score: -0.526 (inactive)
[18]
  z-score: -1.64 (inactive)
[19]
  z-score: 0.0342
[20]
  composite z-score: -0.0852

## O=C1OCC=C[C@H]2OC34C=CCN(Cn5nnc6ccccc65)C(=O)[C@H]3N(CCCCCO)C(=O)[C@@H]4[C@@H]12 (stereo not given in full)
[1]
  z-score: -0.382
[2]
  z-score: 0.188
[3]
  z-score: -0.609
[4]
  z-score: 0.823
[5]
  z-score: 0.903
[6]
  z-score: -0.0737
[7]
  z-score: -0.135 (inactive)
[8]
  z-score: 0.205
[9]
  z-score: 0.183
[10]
  z-score: -0.301 (inactive)
[11]
  z-score: 0.0883
[12]
  z-score: 0.21 (inactive)
[13]
  z-score: -0.0233 (inactive)
[14]
  composite z-score: -1.24 (inactive)
[15]
  z-score: 0.193 (inactive)
[16]
  z-score: -0.273 (inactive)
[17]
  z-score: -0.293 (inactive)
[18]
  z-score: -0.571 (inactive)
[19]
  z-score: -0.0297
[20]
  composite z-score: 0.515

## C=CCNC(=O)[C@@H]1[C@H]2C(=O)O[C@H](c3ccccc3)[C@H](c3ccccc3)N2[C@H](c2ccc(OCCO)cc2)[C@@]12C(=O)N(C(=O)OCCOC)c1ccc(C#CCC(C(=O)OC)C(=O)OC)cc12
[1]
  z-score: -0.906
[2]
  z-score: 0.445
[3]
  z-score: -0.713
[4]
  z-score: -1.85
[5]
  z-score: -1.34
[6]
  z-score: 0.366
[7]
  z-score: 0.0731 (inactive)
[8]
  z-score: -0.799
[9]
  z-score: -1.16
[10]
  z-score: 0.185 (inactive)
[11]
  z-score: -0.185
[12]
  z-score: 1.01 (inactive)
[13]
  z-score: 0.351 (inactive)
[14]
  composite z-score: -1.27 (inactive)
[15]
  z-score: 2.85 (inactive)
[16]
  z-score: 1.61 (inactive)
[17]
  z-score: 0.854 (inactive)
[18]
  z-score: -0.033 (inactive)
[19]
  z-score: -1.24
[20]
  composite z-score: 0.284

## O=C1C2C=CC(C(O)C=Cc3ccc([N+](=O)[O-])cc3)N(n3cnnc3)C2C(=O)N1Cc1ccccc1 (stereo not given)
[1]
  z-score: -0.915
[2]
  z-score: 0.0646
[3]
  z-score: -0.129
[4]
  z-score: -0.232
[5]
  z-score: -1.03
[6]
  z-score: -1.07
[7]
  z-score: -0.566 (inactive)
[8]
  z-score: 0.646
[9]
  z-score: -0.178
[10]
  z-score: 0.367 (inactive)
[11]
  z-score: 0.178
[12]
  z-score: -0.586 (inactive)
[13]
  z-score: -0.519 (inactive)
[14]
  composite z-score: 0.607 (inactive)
[15]
  z-score: 0.601 (inactive)
[16]
  z-score: -0.155 (inactive)
[17]
  z-score: -0.866 (inactive)
[18]
  z-score: -0.721 (inactive)
[19]
  z-score: -0.647
[20]
  composite z-score: -0.236

## C[N+](C)(C)CCCCCCNC(=O)[C@H]1C[C@H]2C(=O)N[C@@H](Cc3ccccc3)C(=O)N2[C@H]1c1cccc(OCCO)c1
[1]
  z-score: -0.344
[2]
  z-score: -1.04
[3]
  z-score: -0.695
[4]
  z-score: 0.245
[5]
  z-score: 0.517
[6]
  z-score: -1.25
[7]
  z-score: -0.371 (inactive)
[8]
  z-score: -0.186
[9]
  z-score: -0.545
[10]
  z-score: 0.568 (inactive)
[11]
  z-score: 0.384
[12]
  z-score: 0.0938 (inactive)
[13]
  z-score: 0.313 (inactive)
[14]
  composite z-score: -1.22 (inactive)
[15]
  z-score: 0.255 (inactive)
[16]
  z-score: 0.548 (inactive)
[17]
  z-score: 0.395 (inactive)
[18]
  z-score: 0.551 (inactive)
[19]
  z-score: 0.23
[20]
  composite z-score: -0.144

## C=CC[C@]1(C(=O)NCc2ccccc2)N=C(c2ccc(OCCCO)cc2)O[C@H]1c1ccccc1CN=[N+]=[N-]
[1]
  z-score: -0.774
[2]
  z-score: 0.0129
[3]
  z-score: 0.22
[4]
  z-score: -1.28
[5]
  z-score: -1.81
[6]
  z-score: 0.24
[7]
  z-score: -0.889 (inactive)
[8]
  z-score: -0.787
[9]
  z-score: 0.407
[10]
  z-score: 0.668 (inactive)
[11]
  z-score: 0.238
[12]
  z-score: -0.0802 (inactive)
[13]
  z-score: -0.871 (inactive)
[14]
  composite z-score: 0.548 (inactive)
[15]
  z-score: 1.06 (inactive)
[16]
  z-score: 0.149 (inactive)
[17]
  z-score: -0.0443 (inactive)
[18]
  z-score: -1.25 (inactive)
[19]
  z-score: -0.328
[20]
  composite z-score: -0.0322

## CCCCCCc1nc(-c2ccc(-c3ccc(Cl)c(Cl)c3)o2)cc2c1[Si](C(C)C)(C(C)C)O[C@H]2c1ccccc1
[1]
  z-score: -0.793
[2]
  z-score: -0.0866
[3]
  z-score: -1.08
[4]
  z-score: -0.373
[5]
  z-score: 0.568
[6]
  z-score: 0.474
[7]
  z-score: -0.0412 (inactive)
[8]
  z-score: 0.278
[9]
  z-score: -0.284
[10]
  z-score: 1.19 (inactive)
[11]
  z-score: 1.32
[12]
  z-score: -0.911 (inactive)
[13]
  z-score: 0.551 (inactive)
[14]
  composite z-score: -0.206 (inactive)
[15]
  z-score: -0.771 (inactive)
[16]
  z-score: -0.361 (inactive)
[17]
  z-score: 0.708 (inactive)
[18]
  z-score: 0.447 (inactive)
[19]
  z-score: 0.0719
[20]
  composite z-score: -0.0641

## COC(=O)c1c(CC[C@@H](CO)NC(=O)NCCc2c[nH]c3ccccc23)oc(C(=O)Cc2ccccc2)c1C(=O)OC
[1]
  z-score: -0.22
[2]
  z-score: 1.12
[3]
  z-score: -0.496
[4]
  z-score: 0.49
[5]
  z-score: 0.459
[6]
  z-score: -1.27
[7]
  z-score: -0.484 (inactive)
[8]
  z-score: 0.636
[9]
  z-score: 0.0389
[10]
  z-score: 0.926 (inactive)
[11]
  z-score: 1.35
[12]
  z-score: -1.46 (inactive)
[13]
  z-score: 1.31 (inactive)
[14]
  composite z-score: -2.63 (inactive)
[15]
  z-score: -0.771 (inactive)
[16]
  z-score: -0.731 (inactive)
[17]
  z-score: 1.04 (inactive)
[18]
  z-score: 0.733 (inactive)
[19]
  z-score: 0.861
[20]
  composite z-score: -0.406

## [N-]=[N+]=Nc1ccccc1C[C@]1(C(=O)NCC(O)CO)N=C(c2ccc(OCCCO)cc2)O[C@H]1c1ccccc1 (stereo not given in full)
[1]
  z-score: -0.432
[2]
  z-score: -0.281
[3]
  z-score: -0.259
[4]
  z-score: -1.04
[5]
  z-score: -0.984
[6]
  z-score: -0.571
[7]
  z-score: -0.332 (inactive)
[8]
  z-score: -0.514
[9]
  z-score: -0.283
[10]
  z-score: 0.381 (inactive)
[11]
  z-score: -0.577
[12]
  z-score: -1.23 (inactive)
[13]
  z-score: -0.62 (inactive)
[14]
  composite z-score: 0.986 (inactive)
[15]
  z-score: 1.13 (inactive)
[16]
  z-score: 2 (inactive)
[17]
  z-score: -0.283 (inactive)
[18]
  z-score: -0.949 (inactive)
[19]
  z-score: -1
[20]
  composite z-score: -0.0525
